In ChEMBL document CHEMBL3988442, “University of Dundee, Small-Polar-MMV Screening Library” (2021):
About 13,000 (27%) of roughly 48,000 compounds showed an effect of 50% or more. This is one part of the list.

Test system: Wolbachia pipientis
Assay: Anti-Wolbachia Cell-Based Screen
Type: functional
Set-up: scale not given: in the data most compounds retested in dose-response had high values
Conditions: 5 µM

SMILES | Percent Effect [%]
CCCN(Cc1cccc(OCCO)c1)Cc1ccccc1OC | 8.157
O=C(O)c1ccnc(-c2ccnc(N3CCC4(CCO4)CC3)n2)c1 | -4.14
CCc1nn(C)c(Cl)c1CN1CCC2(C1)CN(C)C(=O)O2 (stereo not given) | 121.6
Cc1nccn1Cc1cccc(CNC(=O)c2ccn(C)c(=O)c2)c1 | 4.832
Cc1cc(F)cc(S(=O)(=O)NCCCN2CCC(O)CC2)c1 | 17.75
CN(CCN1CCCCCC1)C(=O)c1cc(CN2CCC(O)CC2)on1 | -8.784
O=C(NCc1ccc(F)cc1)NCC(O)(c1ccco1)C1CC1 (stereo not given) | -0.2956
Cc1cnn(C(C)C2CC2)c1NC(=O)c1ccc(Cn2cnnn2)cc1 (stereo not given) | 7.746
O=S1(=O)CCC(CNS(=O)(=O)N2CCc3ccccc3C2)C1 (stereo not given) | 5.684
CCn1cnnc1CN(C)C(=O)C1CCC(=O)N(CC2CCCCC2)C1 (stereo not given) | 6.192
CO[C@@H]1CCN(C(=O)c2cnoc2C)[C@H]1Cc1ccccc1 | -17.67
CN(Cc1ncnn1C)C(=O)Nc1ccc(OC(F)F)cc1 | -14.3
CN1CCCC(CCC(=O)N2CCc3onc(C(=O)N(C)C)c3C2)C1 (stereo not given) | 14.32
c1ccc(C2(NCC3CNc4ccnn4C3)CCC2)cc1 (stereo not given) | 81.61
Cn1cc(C(=O)N2CC[C@@H]3[C@@H]2CCN3Cc2ccccc2)cn1.O=C(O)C(F)(F)F | -15.71
COCC(O)CN(C)C(=O)NC1CCN(Cc2ccccn2)CC1 (stereo not given) | 9.175
O=C(NCCCC(=O)N1CCN(CC2CC2)c2ccccc21)C1CC1 | -7.741
CC1CN(C)CCN1Cc1cccc(C(=O)NCc2ccco2)c1 (stereo not given) | 11.16
COc1cccc(-c2noc(C3CCN(Cc4ccncc4)C3)n2)c1 (stereo not given) | 126.2
CCC(=O)N1CCN(C(=O)Nc2ccc(Cl)cc2)[C@H]2CS(=O)(=O)C[C@H]21 | 20.51
COc1ncccc1NC(=O)N(Cc1ccccn1)C1CC1 | 99.69
Cc1ncsc1-c1nc(-c2cccc(CN3CCOCC3)c2)no1 | 1.772
CN(Cc1ccc(F)cc1)CC1(O)CCCN(CC(C)(C)C)C1=O (stereo not given) | 55.08
CCOCc1ccccc1NC(=O)NCC(C)(O)c1cc(C)oc1C (stereo not given) | -7.22
CCCn1cnc(S(=O)(=O)Nc2cccnc2-n2cccn2)c1 | 0.1975

SMILES | Percent Effect [%]
Nc1nccc(C2CCN(CCO)C2)n1 (stereo not given) | 113.7
CC(C)CC(=O)N1CC[C@@H]2CN(Cc3cccnc3)S(=O)(=O)[C@@H]2CC1 | 111.2
Cc1cc(=O)n(C)cc1NC(=O)NCc1cccc(F)c1 | 28.52
CCn1nc(CC(C)C)cc1C(=O)NCC(F)(F)F | 127.5
O=C(CSC1=NS(=O)(=O)c2cc(F)ccc2N1)Nc1cccc(Cl)c1 | 1.822
CNC(=O)COC1COC2(CCN(c3ncccn3)CC2)C1.O=C(O)C(F)(F)F (stereo not given) | 21.38
O=C(c1cccnc1O)N(Cc1ccsc1)CC1CCCO1 (stereo not given) | -13.31
COc1ccc(CN(C)[C@@H]2CN(C(=O)c3ccnn3C)C[C@H]2O)cc1 | 97.48
CCCS(=O)(=O)N1CCO[C@H]2[C@@H](Oc3cccnc3)CC[C@@H]21.O=C(O)C(F)(F)F | 101.6
Cc1ccc(-c2ccnc(NC(C)c3n[nH]c(=O)[nH]3)n2)c(C)n1 (stereo not given) | 6.558
CCS(=O)(=O)NCCCNc1ncnc2cc(F)c(F)cc12 | -7.857
Cn1cccc1C(=O)N1CCCCC1c1[nH]ncc1S(C)(=O)=O (stereo not given) | 102.3
CCc1nc(C2CCCN2CC(=O)Nc2nnc(C)s2)no1 (stereo not given) | 78.74
COc1nc2c(cc1C(=O)NCCc1nc(C)c(C(=O)O)s1)CCC2 | -5.377
CCN(CC)c1nc2sc(C(=O)NC(C)(C)C(=O)OC)cc2s1 | 3.402
CC(C)N1CCC2(CCCN(c3nccc(C(F)(F)F)n3)C2)CC1.O=C(O)C(F)(F)F | -13.26
COc1cccc2c1OCCCN(c1nc(C)nc3c1CCNCC3)C2 | -7.329
Cc1cnc(CNC(=O)NCCOc2ncccc2Cl)s1 | 0.4061
c1ccc2c(c1)CC(N1CCCC(NCc3cccc4nonc34)C1)C2 (stereo not given) | -10.52
CCn1c(CN(C)CC(=O)N(C)C)nc2c(F)cccc21 | -12.46
N[C@H]1CN(C(=O)c2ccccc2OCc2ccccc2)C[C@@H]1C1CC1 | 10.21
COCc1nc(C(=O)NS(=O)(=O)c2ccc(C)s2)cs1 | -3.012
COC(=O)c1ccc(NC(=O)NC2CCc3[nH]ncc3C2)cc1 (stereo not given) | -3.404
O=C(NCCc1nc(C2CC2)no1)[C@H]1CNC[C@H](C(=O)N2CCCC2)C1 | 183.5
Cc1ccc(NC2CCN(C(=O)CCc3nccs3)CC2)nn1 | 139
